Source: PubChem BioAssay
MCF10A rereplic: inducers of DNA re-replication in MCF 10A breast cells; 2.9% of 350,000 active; Potency, µM (doses to about 46.1 µM), for the others: at the top dose activity, positive = re-replication, usual class: activators; MCF 10A DNA re-replication, Hoechst nuclear intensity, 48 h; AID 624296; note: % of control where 0% means no effect; nearly all actives have a fitted effect of over 50% in size
KB-3-1 tox: KB-3-1 parental cell cytotoxicity | KB-3-1 viability, CellTiter-Glo ATP luminescence, 72 h | Potency, µM (top dose mostly 46.1 µM), usual class: cytotoxic | 1.4% of 400,000 active; note: % is set by controls: 0 for no effect and ±100 for the full control effect; nearly all actives have a fitted effect of over 60% in size
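KB-3-1 cells, DMEM (no phenol red) + 10% FBS; compound by pin transfer, 72 h, 37 °C. Readout: CellTiter-Glo luminescence after 10 min. Data normalized, curve-fitted.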
12-LOX inh: ALOX12 (human) lipoxygenase inhibition. P18054. purified 12hLO, xylenol orange hydroperoxide absorbance. Potency, µM (series often up to 108 µM), for inactives: top-dose activity change, negative = inhibition, most hits filed as inhibitors. 1.1% of 580,000 active. AID 1671190; note: % is set by controls: 0 for no effect and ±100 for the full control effect
Target sequence (P18054 whole entry, looked up): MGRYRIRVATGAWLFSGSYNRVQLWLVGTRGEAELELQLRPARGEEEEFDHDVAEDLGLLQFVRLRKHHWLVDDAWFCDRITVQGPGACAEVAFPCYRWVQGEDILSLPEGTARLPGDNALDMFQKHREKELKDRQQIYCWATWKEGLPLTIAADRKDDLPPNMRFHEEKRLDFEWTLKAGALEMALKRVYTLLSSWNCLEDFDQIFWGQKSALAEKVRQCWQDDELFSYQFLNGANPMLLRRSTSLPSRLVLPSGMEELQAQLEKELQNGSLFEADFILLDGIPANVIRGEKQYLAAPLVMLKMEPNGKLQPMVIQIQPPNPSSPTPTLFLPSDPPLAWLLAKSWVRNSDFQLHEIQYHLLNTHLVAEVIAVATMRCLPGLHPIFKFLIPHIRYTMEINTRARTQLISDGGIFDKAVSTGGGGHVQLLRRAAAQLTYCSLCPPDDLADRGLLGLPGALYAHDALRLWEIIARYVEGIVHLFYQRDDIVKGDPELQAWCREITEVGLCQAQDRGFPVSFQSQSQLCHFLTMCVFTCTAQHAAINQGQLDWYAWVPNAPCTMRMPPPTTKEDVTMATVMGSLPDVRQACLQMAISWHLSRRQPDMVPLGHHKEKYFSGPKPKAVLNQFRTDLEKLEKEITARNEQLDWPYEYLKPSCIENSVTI
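Hydroperoxide product was detected by ferrous iron/xylenol orange as the 573 to 405 nm absorbance ratio. Arachidonic acid at 40 uM (final) was turned over for 30 min at room temperature by 150 nM human 12hLO, pH 7.0 Hepes buffer, after 15 min compound preincubation.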
KB-V1 cytotox: kills drug-selected multidrug resistant KB-V1 cells | KB-V1 MDR cells viability, CellTiter-Glo, 72 h | AID 1347076 | Potency, µM (doses to about 46.1 µM), hits mostly cytotoxic | 3.4% of 400,000 active; note: % is set by controls: 0 for no effect and ±100 for the full control effect; nearly all actives have a fitted effect of over 60% in size
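In this primary screen, KB-V1 cells overexpressing P-gp are incubated with library compounds (lowest to highest concentration) for 72 h at 37 degrees C before a luminescent ATP viability read.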
SW480 rereplic: induces DNA re-replication in SW480 colon adenocarcinoma cells. AID 624297. SW480 DNA re-replication, Hoechst DNA content imaging, 48 h. Potency, µM (series often up to 46.1 µM), without a hit: at the top dose re-replication activation, hits mostly activators. 1.8% of 340,000 active; note: % of control where 0% means no effect; nearly all actives have a fitted effect of over 55% in size
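Hoechst fluorescence of nuclei (405 nm excitation, 500-530 nm emission) measured by plate-scanning imager after 48 hr compound exposure at 37 C; re-replication scored as increased number of nuclei with elevated intensity.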
PINK1 modulator: PINK1 expression modulation; PINK1 immunofluorescence, high-content cytometry, 24 h; Potency, µM (titrated, usually from 76.6 µM), for the others: top-dose activation (PINK1 increase), most hits filed as activators; 0.2% of 410,000 active; active = well fitted activation curve with a large enough effect; inconclusive = small, poorly fitted or top-dose-only effect; cell line not stated here; note: % of control where 0% means no effect; nearly all actives have a fitted effect of over 65% in size
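Stable cell line treated 24 h with compounds at 5 concentrations (CCCP controls), then fixed and immunostained for PINK1 plus nuclear and cell stains; PINK1 immunofluorescence quantified by laser-scanning microplate cytometry.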
Starred values were filed as active, the others as inactive; ! = a repeat was not active; [ ] = dose if it differs, or a comment. Compounds with a hit are over-represented: about 5.8% of the library has one in this group of screens. Unless noted, calls come from the whole dose curve; as a rule, active = well fitted curve in the direction sought with a large enough effect; inconclusive = small, poorly fitted or top-dose-only effect, or another doubt; inactive = no such curve, though single readings can be large; an effect the other way counts as inactive or inconclusive. Potency is the fitted concentration of half-maximal effect.

How did O=C(NC(=S)NCc1ccccc1)c1cccnc1 do in these assays?
MCF10A rereplic: 7%; KB-3-1 tox: inactive; 12-LOX inh: -15%; KB-V1 cytotox: inconclusive; SW480 rereplic: -18%; PINK1 modulator: -1%

What do the screens show for `O=C(NCCCN1CCOCC1)c1ccc(Cl)c([N+](=O)[O-])c1`?
MCF10A rereplic: inconclusive; KB-3-1 tox: inactive; 12-LOX inh: inactive; KB-V1 cytotox: inactive; SW480 rereplic: -33%; PINK1 modulator: 2%

How did Cc1cccc(Nc2nnc(SCC(=O)Nc3ccccc3[N+](=O)[O-])s2)c1 do in these assays?
MCF10A rereplic: 7%; KB-3-1 tox: inactive; 12-LOX inh: -7%; KB-V1 cytotox: 21µM*; SW480 rereplic: 2%; PINK1 modulator: 13%

What do the screens show for `COc1ccc2c(c1)OC[C@H]1[C@H]2N2C(=O)c3cc(OC)c(OC)cc3NC(=O)[C@@]2(C)[C@H]1c1ccccc1`?
MCF10A rereplic: 18µM*; KB-3-1 tox: inactive; 12-LOX inh: -14%; KB-V1 cytotox: inconclusive; SW480 rereplic: 21µM*; PINK1 modulator: 1%

What do the screens show for `Cc1c(CC(=O)NC2CCOCC2)c2c(n1CCc1ccccc1)CCCC2=O`?
12-LOX inh: 10%

How did Cc1cc(C(=O)CSc2nnc(-c3ccncc3)n2-c2ccc(F)cc2)c(C)n1C1CC1 do in these assays?
12-LOX inh: -20%

What do the screens show for `Cc1cccc(NC(=S)NC2CCCC2)c1C`?
MCF10A rereplic: 6%; KB-3-1 tox: inactive; 12-LOX inh: inconclusive; KB-V1 cytotox: inactive; SW480 rereplic: -12%; PINK1 modulator: -1%

What do the screens show for `C/C(=N/NC(=O)CSc1nc2ccccc2s1)c1ccncc1`?
MCF10A rereplic: 29%; KB-3-1 tox: inactive; 12-LOX inh: 175%; KB-V1 cytotox: inactive; SW480 rereplic: -1%; PINK1 modulator: 4%

Results for Cc1cccc(C)c1NC(=O)COC(=O)c1ccc2[nH]c3c(c2c1)CCCC3 ?
MCF10A rereplic: 18µM*; KB-3-1 tox: inactive; 12-LOX inh: -20%; KB-V1 cytotox: inactive; SW480 rereplic: inconclusive; PINK1 modulator: 2%

Results for Cc1ccc(-c2noc(CCC(=O)N(C)c3ccccc3C)n2)cc1 ?
MCF10A rereplic: 3%; KB-3-1 tox: inconclusive; 12-LOX inh: 0%; KB-V1 cytotox: 13µM*; SW480 rereplic: 4%; PINK1 modulator: 1%

How did Nc1nnnn1NCc1ccccc1OCc1ccc(F)cc1 do in these assays?
12-LOX inh: 13%

How did CC(C)CNC(=O)NC(=O)COC(=O)c1cc([N+](=O)[O-])ccc1NCc1ccccc1Cl do in these assays?
12-LOX inh: -32%

What do the screens show for `CCOC(=O)Cn1c(S(=O)(=O)Cc2cccc(F)c2)nc(-c2ccccc2)c1-c1ccccc1`?
MCF10A rereplic: inconclusive; KB-3-1 tox: inactive; 12-LOX inh: 22%; KB-V1 cytotox: 21µM*; SW480 rereplic: inconclusive; PINK1 modulator: 2%[38.3 µM]

Results for CC(OC(=O)c1cc(=O)[nH]c2ccccc12)C(=O)NC1(C#N)CCCCC1 (stereo unspecified) ?
12-LOX inh: -8%

How did COc1ccc(CCNC(=S)NC(=O)c2ccc(Br)cc2)cc1OC do in these assays?
MCF10A rereplic: inconclusive; KB-3-1 tox: inactive; 12-LOX inh: 28µM*; KB-V1 cytotox: inconclusive; SW480 rereplic: 11%; PINK1 modulator: 1%

How did CCS(=O)(=O)N1CCC(C(=O)NCCCOC)CC1 do in these assays?
MCF10A rereplic: inconclusive; KB-3-1 tox: inactive; 12-LOX inh: 6%; KB-V1 cytotox: inactive; SW480 rereplic: 15µM*; PINK1 modulator: -1%[38.3 µM]

How did COc1ccc(CCNC(=O)CSc2ccc3ccccc3c2)cc1OC do in these assays?
MCF10A rereplic: 5%; KB-3-1 tox: inactive; 12-LOX inh: inconclusive; KB-V1 cytotox: 23µM*; SW480 rereplic: -3%; PINK1 modulator: 0%

How did CCc1sc(C(=O)OCC(=O)N2CCC(c3ccccc3)=N2)cc1C do in these assays?
12-LOX inh: -17%

Results for CCCn1c(SCC(=O)NCCc2ccccc2)nnc1-c1ccccn1 ?
MCF10A rereplic: 4%; KB-3-1 tox: inactive; 12-LOX inh: -6%; KB-V1 cytotox: inconclusive; SW480 rereplic: -1%; PINK1 modulator: -2%

Results for COC(=O)[C@@]1(Sc2ccc(C)cc2)CC(=O)N(c2ccccc2)[C@@H]1c1ccccc1 ?
KB-3-1 tox: inconclusive; 12-LOX inh: inconclusive; KB-V1 cytotox: 16µM*; PINK1 modulator: -1%

Results for Cn1c2c(c(=O)n(C)c1=O)C(C(F)(F)F)(C(F)(F)F)N=C(c1ccc(Cl)cc1)N2 ?
MCF10A rereplic: inconclusive; KB-3-1 tox: 2.3µM*; KB-V1 cytotox: 2.3µM*; SW480 rereplic: 13%; PINK1 modulator: inconclusive

How did CCCCCn1c(-c2ccco2)nc2nc3ccccc3nc21 do in these assays?
MCF10A rereplic: inconclusive; KB-3-1 tox: inactive; 12-LOX inh: 35µM*; KB-V1 cytotox: inactive; SW480 rereplic: 11%; PINK1 modulator: -2%

How did O=C(c1ccc(NC(=S)Nc2ccc(Cl)c(Cl)c2)cc1)N1CCCC1 do in these assays?
MCF10A rereplic: 7%; KB-3-1 tox: inactive; 12-LOX inh: inconclusive; KB-V1 cytotox: inactive; SW480 rereplic: -3%; PINK1 modulator: 28µM*

Results for CCCCCCCCN1[C@@H](CC(C)=O)c2cc(C(F)(F)F)ccc2S1(=O)=O ?
MCF10A rereplic: 10%; KB-3-1 tox: inconclusive; 12-LOX inh: -7%; KB-V1 cytotox: 18µM*!; SW480 rereplic: inconclusive; PINK1 modulator: 3%

How did COc1cccc(CNC(=O)COC(=O)C2CCN(c3ccc(C(F)(F)F)cn3)CC2)c1 do in these assays?
MCF10A rereplic: -5%; KB-3-1 tox: inactive; 12-LOX inh: 315%; KB-V1 cytotox: inactive; SW480 rereplic: -5%; PINK1 modulator: -1%

Results for CCc1cccc(NC(=O)C2CCCN(c3cnn(Cc4ccccc4)c(=O)c3)C2)c1 (stereo unspecified) ?
12-LOX inh: 40µM*

How did CC(C)n1c(=NC(=O)c2ccco2)c(C#N)cc2c(=O)n3ccccc3cc21 do in these assays?
MCF10A rereplic: 8.9µM*; KB-3-1 tox: inconclusive; 12-LOX inh: 4%; KB-V1 cytotox: inactive; SW480 rereplic: 13µM*; PINK1 modulator: 8%

What do the screens show for `COc1ccccc1NC(=O)N1CCN(c2cccc(C(F)(F)F)c2)CC1`?
MCF10A rereplic: inconclusive; KB-3-1 tox: inactive; 12-LOX inh: -6%; KB-V1 cytotox: inconclusive; SW480 rereplic: -5%; PINK1 modulator: -6%[38.3 µM]

Results for Cc1cc(Nc2ccccc2)c2c([N+](=O)[O-])c(C)cc(C)c2n1 ?
MCF10A rereplic: 20%; KB-3-1 tox: inconclusive; 12-LOX inh: 5%; KB-V1 cytotox: 21µM*; SW480 rereplic: -6%; PINK1 modulator: 13%

What do the screens show for `N#C/C(=C\c1cn(-c2ccccc2)nc1-c1cc2ccccc2o1)c1nc2ccccc2[nH]1`?
MCF10A rereplic: inconclusive; KB-3-1 tox: inactive; 12-LOX inh: 16%; KB-V1 cytotox: inconclusive; SW480 rereplic: 2.9µM*; PINK1 modulator: inconclusive

How did NC(=O)c1cccc(CN2CCC3(C2)CN(C(=O)C2CCCC2)c2ccccc2CO3)c1 (stereo unspecified) do in these assays?
12-LOX inh: 5%[6.33 µM]
